Experimental data published in article PMC4552634, “A New Set of Chemical Starting Points with Plasmodium falciparum Transmission-Blocking Potential for Antimalarial Drug Discovery” (PLoS ONE, 2015).
Read-outs that look alike come from different tables or passages of the source. Screen size: about 13,000 compounds; about 3,200 (25%) showed an effect of 50% or more. The list shows a part of the results.

System: P. falciparum stage V gametocytes
Set-up: BacTiter-Glo ATP luminescence viability of purified stage V gametocytes in 384-well plates, per cent inhibition versus DMSO
Conditions: 48 h, 5 µM, inhibitor

SMILES | % Inhibition [%] | % Inhibition (% Inhibition) [%]
Oc1ccccc1CNCC12CC3CC(CC(C3)C1)C2 [TCMDC-125554] | -22.39 | –
COc1ccc(CNc2nc(NCc3ccccc3)c3cc(OC)c(OC)cc3n2)cc1OC [TCMDC-131893] | 102.4 | –
O=C(/C=C/c1cccc(Cl)c1)NC1CCC(CN2CCC(c3c[nH]c4ccccc34)CC2)CC1 (centres unmarked) [TCMDC-139700] | – | 105.2
CS(=O)(=O)Nc1cccc(-c2cnc3[nH]cc(-c4ccc(CN)cc4)c3c2)c1 [TCMDC-136218] | 33.32 | –
COC(=O)COc1cc(C(=O)NCCCCN2CCC(c3ccc4c(c3OC)CCCC4)CC2)ccc1-c1ccc(Cl)cc1 [TCMDC-134372] | 38.74 | –
CC(=O)Nc1ccc(NC(=O)c2cc(-c3ccc(C)cc3O)n[nH]2)cc1 [TCMDC-125182] | 0.9116 | –
O=C(NCCCCN1CCN(c2cccc(Cl)c2Cl)CC1)c1ccc2c(c1)CCN(C1CCC1)CC2 [TCMDC-136053] | 20.89 | –
Cc1cccc2[nH]c(-c3ccc(-c4cccc(NC(=O)Cc5cnc[nH]5)c4)cc3)nc12 [TCMDC-136942] | 73.44 | –
Cc1ccccc1C(=O)Nc1cccc(-c2nc3ncccn3c2C)c1 [TCMDC-125138] | 25.46 | –
OCCN1CCN(C(=S)NC2CCCCC2)CC1 [TCMDC-123848] | -10.92 | –
CCc1sc(CN(CCCNc2cc(=O)c3ccccc3[nH]2)Cc2sc(CC)c(Br)c2-c2ccsc2)c(-c2ccsc2)c1Br [TCMDC-140753] | 49.24 | –
O=C(N[C@H]1CCN(Cc2ccc(OCCCN3CCCCC3)cc2)C1)c1cc(Cl)cc(Cl)c1 [TCMDC-141774] | 21.94 | –
CCc1ccc(CN2CCC(CN(C(=O)c3ccccc3)c3ccc(Cl)cc3)CC2)cc1 [TCMDC-135382] | 136.1 | –
Cc1cc(=O)c(-c2ccc(Oc3cccc(C(F)(F)F)c3)cc2)c(C)[nH]1 [TCMDC-137536] | – | 72.24
O=C(Nc1cccc(Cl)c1)c1cc2ccccc2cc1O [TCMDC-124171] | 9.946 | –
COc1cccc(-c2ccc(O)c(CNCCc3cccc(F)c3)c2)n1 [TCMDC-124645] | 3.898 | –
CCN1CCC(N(Cc2ccc(-c3ccc(Cl)cc3)cc2)C(=O)Cn2c(CCc3cccc(F)c3F)cc(=O)c3ccccc32)CC1 [TCMDC-141358] | 109.7 | –
CCN(CC)CCN(Cc1ccc(-c2ccc(C(F)(F)F)cc2)cc1)C(=O)c1ccc(-c2ccc(NC(=O)OC)cc2C)cc1 [TCMDC-141558] | 93.92 | –
Cc1ccc(O)c(-c2cc(C(=O)Nc3ccc(S(=O)(=O)N4CCCCCC4)cc3)[nH]n2)c1 [TCMDC-125201] | -31.36 | –
CC(C)(CC1CCCCC1)NC(=O)[C@H](CC1CCCCC1)Nc1ccc(C#N)c2ccccc12 [TCMDC-136632] | -68.15 | –
COc1ccc(C(=O)Nc2ccc(-c3ccc([N+](=O)[O-])cc3)cc2)cc1CCCN(C)C [TCMDC-132090] | 0.6115 | –
COc1cc(F)c2ncc(Cl)c(CCN3CCC(NCc4cc5c(cn4)OCCO5)CC3)c2c1 [TCMDC-134284] | 7.425 | –
COC(=O)c1noc(C)c1I [TCMDC-131678] | -0.6747 | –
CCCCOc1ccc(C(O)C(CN2CCCCC2)c2ccccc2)cc1 (centres unmarked) [TCMDC-124252] | 4.712 | –

SMILES | % Inhibition [%] | % Inhibition (% Inhibition) [%]
Cc1cccc2nc(-c3ccc(-c4cccc(CNCc5ccccc5)c4)s3)[nH]c12.O=C(O)C(F)(F)F [TCMDC-132703] | -30.5 | –
COc1cc2c(cc1S(=O)(=O)c1ccc(NC(=O)c3cc4ccccc4s3)cc1)CCN(C)CC2 [TCMDC-133789] | 17.23 | –
O=C1C(c2ccccc2)=C(Nc2cccc(OC(F)(F)C(F)F)c2)c2ccccc21 [TCMDC-125498] | 65.78 | –
CC(C)COc1ccc(C(O)C(CN2CCCCC2)c2ccccc2)cc1 (centres unmarked) [TCMDC-124253] | 31.95 | –
Cc1ccc(NC(=O)Cc2noc(CC3CCCN3C(=O)N[C@@H](C)c3ccccc3)n2)cc1 (stereo partly drawn) [TCMDC-134994] | 0.878 | –
Cc1ccc(C2(C)CN(CCCOc3cccc(-c4ccc(C(=O)NC(C)C)cc4)c3)CCO2)cc1 (centres unmarked) [TCMDC-134386] | 27.16 | –
Clc1ccc2c(NCCCCCCCCNc3ccnc4cc(Cl)ccc34)ccnc2c1 [TCMDC-137733] | 25.46 | –
COc1ccc(CCN2CCC(NCc3cccc(N(C)C)c3)CC2)cc1 [TCMDC-124991] | -14.2 | –
COc1ccc(CCN(C)CCc2ccc(NC(=O)c3cccc4c(=O)c5ccccc5sc34)cc2)cc1 [TCMDC-131965] | 45.76 | –
Cc1cccc(Cl)c1S(=O)(=O)N1CCCCC(c2ccc(C(F)(F)F)cc2)=N1 [TCMDC-134535] | 25.02 | –
COc1ccc(C(=O)CCC(=O)N(CCSC(C)(C)C)Cc2ccc(-c3ccc(CNCCc4ccc(S(C)(=O)=O)cc4)cn3)cc2)cc1F [TCMDC-141517] | 33.86 | –
CN1CCC(Oc2ccc(CN3CC[C@H](NC(=O)c4ccc(Cl)c(F)c4)C3)c3ccccc23)C1 (some centres unmarked) [TCMDC-135274] | 60.57 | –
O=C(/C=C/c1cccc(Cl)c1)NC1CCC(CN2CCC(c3c[nH]c4ccccc34)CC2)CC1 (centres unmarked) [TCMDC-139715] | – | 101.4
O=C(c1c(-c2[nH]c3ccccc3c2C(=O)C(F)(F)F)[nH]c2ccccc12)C(F)(F)F [TCMDC-125831] | 0.8709 | –
CCn1ccc2c(N3CCCC3=O)cc(C(=O)N[C@@H](Cc3ccccc3)[C@H](O)CNC3CCCCC3)cc21 [TCMDC-135316] | 7.868 | –
CC(C)CC(NC(=O)c1cccc(OCCN2CCOCC2)c1)C(=O)NC(/C=N/NC(=O)c1ccccc1)CCc1ccccc1 (centres unmarked) [TCMDC-135464] | 15.6 | –
CC[C@H]1CN2CC[C@@H]1C[C@H]2[C@H](O)c1cc(-c2ccc(F)cc2)nc2ccc(O)cc12 [TCMDC-141378] | 55.28 | –
Cc1ccc(C(C)C)c(Oc2ccc3nc(N)nc(N)c3c2)c1 [TCMDC-135559] | -10.97 | –
Cc1cc(=O)c(-c2ccc(Oc3cccc(C(F)(F)F)c3)cc2)c(C)[nH]1 [TCMDC-133308] | – | 48.03
Cc1ccc(C(NC(=O)C2CCCCC2)c2ccc3cccnc3c2O)cc1 (centres unmarked) [TCMDC-123654] | 50.75 | –
O=C(/C=C/c1ccc(Cl)c(Cl)c1)NCCCCCN1CCC(NC(=S)Nc2ccc(F)cc2F)CC1 [TCMDC-135900] | 33.5 | –
O=C(/C=C/c1ccc(Cl)c(Cl)c1)NCCCCCN1CCN(C(=O)Nc2ccc(OC(F)F)cc2)CC1 [TCMDC-135733] | 4.05 | –
CN1CCC(Oc2cc(NC(=O)Nc3ccc(-c4ccncc4)c(C(F)(F)F)c3)ccc2Cl)CC1 [TCMDC-139223] | -12.77 | –
